Data published in PubChem BioAssay AID2438 (Vanderbilt High Throughput Screening Facility, 2010).
Entries with a potency or affinity are not part of this list. Unmarked numbers belong to inactive results.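 The calls were made as follows: active = dose curve whose fit quality R squared exceeds 0.5; inactive = the rest.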

Each compound was assayed against Muscarinic acetylcholine receptor M4 (Rattus norvegicus) (UniProt P08485) (assay: rat M4 receptor positive allosteric modulation check, dose response, selectivity assay for M1 muscarinic PAM project, cell-based, CHO-K1 rat M4/Gqi5, Fluo-4 calcium, ACh EC20 (AID 2438)). Conditions: ACh EC20 potentiation; series mostly up to 30 µM; percent of max ACh response: at the top concentration.
Sequence of Muscarinic acetylcholine receptor M4 (Rattus norvegicus) (P08485 whole entry, looked up): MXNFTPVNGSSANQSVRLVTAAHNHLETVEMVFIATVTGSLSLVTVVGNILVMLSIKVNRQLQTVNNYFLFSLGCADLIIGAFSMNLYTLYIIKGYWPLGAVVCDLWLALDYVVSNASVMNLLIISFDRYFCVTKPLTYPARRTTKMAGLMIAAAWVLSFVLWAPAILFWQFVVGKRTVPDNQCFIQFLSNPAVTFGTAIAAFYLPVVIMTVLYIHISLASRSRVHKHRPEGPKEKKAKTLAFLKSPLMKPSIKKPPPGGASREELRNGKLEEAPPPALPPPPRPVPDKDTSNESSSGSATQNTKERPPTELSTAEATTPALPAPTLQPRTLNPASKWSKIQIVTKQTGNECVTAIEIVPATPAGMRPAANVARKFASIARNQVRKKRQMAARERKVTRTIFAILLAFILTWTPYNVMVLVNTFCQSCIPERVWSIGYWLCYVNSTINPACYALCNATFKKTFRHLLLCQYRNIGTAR

Row | SMILES | percent of max ACh response [%]
1 | O=C1C(=O)N(Cc2ccc(Oc3ccccc3)cc2)c2ccc(OC(F)(F)F)cc21 | 14.5
2 | Cc1cc(NC(=O)CS(=O)(=O)c2cn(Cc3cc(Br)ccc3F)c3ccccc23)no1 | 16.2
3 | Cn1cc(-c2ccc(CN3C(=O)C(=O)c4ccccc43)c(F)c2)cn1 | 18
4 | Cn1cc(-c2cc(F)c(CN3C(=O)C(=O)c4ccccc43)c(F)c2)cn1 | 15.7
